In the library only some 5.5% were active in any assay of this set; here they are far more common.
Mito fusion yeast = mitochondrial division inhibition or fusion activation; S. cerevisiae fusion-defective mutant growth rescue, CellTiterGlo 48 h; Potency, µM (highest dose often 46.1 µM), without a hit: at the top dose growth rescue (activation), usual class: activators; 0.23% of 320,000 active; note: % of control where 0% means no effect; nearly all actives have a fitted effect of over 45% in size
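Yeast fusion mutant, YPEG (non-fermentable carbon), compound, 48 h at 37C non-permissive; CellTiterGlo added, 10 min RT, luminescence read. Rescued growth = division inhibition.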
uPA generation = blocks generation of uPA at the cell surface. cell surface uPA generation assay, qHTS. Potency, µM (doses to about 38.3 µM), for the others: at the highest dose activity change, negative = inhibition, hits mostly inhibitors. 0.31% of 330,000 active. AID 540303; active = well fitted inhibition curve with a large enough effect; inconclusive = small, poorly fitted or top-dose-only effect; inactive = no such curve, though single readings can be large or run the other way; tested in mouse RAW 264.7 cells; note: % is set by controls: 0 for no effect and ±100 for the full control effect; nearly all actives have a fitted effect of over 55% in size
Integrin act MD = activators of alpha7 integrin expression for muscular dystrophy; alpha7betagal myoblasts, beta-gal FDG fluorescence, 48 h; Potency, µM (series often up to 38.3 µM), inactives show at the highest dose activation, hits mostly activators; 0.064% of 350,000 active; AID 624291;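 note: 100% = response of the positive control SU9516; nearly all actives have a fitted effect of over 60% in size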
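alpha7betagal+/- myoblasts (passage 13, 250/well) treated 48 h at 37C with compounds at 1:260 dilution of DMSO stock. Lysed, then beta-galactosidase activity read as FDG fluorescence (ex 480/em 540) after 30 min, with pre-read for autofluorescence.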
RORg inh = inhibitors of mouse ROR gamma transcriptional activity | P51450 | Drosophila S2 Gal4-RORgamma UAS-luciferase reporter, 20 h | Potency, µM (titrated, usually from 53.6 µM), for the others: at the highest dose activity change, negative = inhibition, actives largely listed as inhibitors | 5.4% of 310,000 active | AID 2551; note: % is set by controls: 0 for no effect and ±100 for the full control effect; nearly all actives have a fitted effect of over 60% in size
Target sequence (P51450 whole entry, looked up, the tested form may be a part): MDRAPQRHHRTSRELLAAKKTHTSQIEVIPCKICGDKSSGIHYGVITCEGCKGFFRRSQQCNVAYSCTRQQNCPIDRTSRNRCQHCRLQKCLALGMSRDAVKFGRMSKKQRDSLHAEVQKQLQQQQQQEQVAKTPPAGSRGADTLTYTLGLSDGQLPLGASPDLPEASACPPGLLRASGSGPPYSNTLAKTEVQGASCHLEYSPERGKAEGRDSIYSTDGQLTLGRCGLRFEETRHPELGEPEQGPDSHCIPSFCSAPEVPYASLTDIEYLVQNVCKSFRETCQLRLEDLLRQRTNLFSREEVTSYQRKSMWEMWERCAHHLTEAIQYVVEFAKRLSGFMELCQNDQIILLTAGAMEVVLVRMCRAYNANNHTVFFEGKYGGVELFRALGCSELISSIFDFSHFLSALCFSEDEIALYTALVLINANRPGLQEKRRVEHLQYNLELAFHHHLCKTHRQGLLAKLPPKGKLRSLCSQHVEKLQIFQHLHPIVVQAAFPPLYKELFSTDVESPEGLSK
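Read-out: Photinus luciferase luminescence; inhibitors lower reporter signal. Insect Schneider cells with Gal4-ROR gamma fusion under metallothionein promoter, UAS reporter; 700 uM final copper sulfate induction, 20 hr, ambient temperature.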
Chronic BCR inh = blocks chronic active B-cell receptor signaling. ABC-DLBCL IkBa-CBG/CBR reporter, luminescence ratio, 4 h. Potency, µM (doses to about 46.1 µM), for inactives: top-dose activity change, negative = inhibition, actives largely listed as inhibitors. 0.05% of 340,000 active. AID 493014; active = well fitted inhibition curve with a large enough effect in the signal ratio, with a control signal flat, not every such curve was filed as active; inconclusive = small, poorly fitted or top-dose-only effect, or effect the other way, or a change in a side signal; the % refers to the signal ratio;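 note: plate controls were basal doxycycline-induced cells for no effect and cells given 10 µM MG132 for full effect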
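Cell line TMD8 (human ABC DLBCL), stably expressing tet-inducible CBG68-IkBa fusion and CBR; IMDM/0.5% FBS; cpd up to 46 uM; dox induction, 4 h, 37C/5% CO2; dual luminescence; green/red ratio; MG132 control.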
Gal4-VP16 FLuc = inhibits Gal4-VP16 luciferase reporter, ROR gamma counter-screen; Drosophila S2 Gal4-VP16 UAS-luciferase, luminescence, 20 h; 3.5% of 310,000 active; AID 2546; Potency, µM (top dose mostly 53.6 µM), for inactives: at the highest dose activity, negative = inhibition, actives largely listed as inhibitors;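 note: Gal4-VP16 expression switched on by copper sulfate through the metallothionein promoter; % is set by controls: 0 for no effect and ±100 for the full control effect; nearly all actives have a fitted effect of over 50% in size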
Numbers without * were called inactive; ? = inconclusive; . = no result shown; [ ] = dose if it differs, or a comment. Unless noted, calls come from the whole dose curve; as a rule, active = well fitted curve in the direction sought with a large enough effect; inconclusive = small, poorly fitted or top-dose-only effect, or another doubt; inactive = no such curve, though single readings can be large; an effect the other way counts as inactive or inconclusive. Potency is the fitted concentration of half-maximal effect.

SMILES	Mito fusion yeast	uPA generation	Integrin act MD	RORg inh	Chronic BCR inh	Gal4-VP16 FLuc
N#Cc1ccc(C(=O)Nc2nnc(-c3ccco3)o2)cc1	1%	-15%	-23%	1µM*	?	3.2µM*
S=c1[nH]nc(-c2cc(-c3ccccn3)nc3ccccc23)o1	-1%	-12%	-24%	5µM*	1%	0%
Cc1cc(NC(=O)CSc2nnc(-c3cccc(F)c3)n2N)no1	2%	-1%	0%	.	?	.
O=C([C@@H]1CCCN1C(=O)c1cccs1)N1CCN(S(=O)(=O)c2cccc(F)c2)CC1	0%	-15%	10%	.	1%	.
CCOc1cccc(-c2c(C(=O)N/N=C/c3sccc3C)nnn2-c2nonc2N)c1	-1%	11%	-34%	5.6µM*	?	4.5µM*
Cc1cc(Cl)cc(C)c1OCCn1ccnc1	-23%	-13%	-18%	-32%	1%	1%
NS(=O)(=O)c1ccc(-c2ccc(/C=N/NC(=O)c3ccccc3O)o2)cc1	2%	-4%	23%	3.5µM*	?	18µM*
CC(C)c1ccc(NC(=O)NC2CC3CCC(C2)N3Cc2cccs2)cc1 (stereo unspecified)	0%	5%	-22%	-3%	0%	-8%
CC(C)(C)c1cc(C(=O)NNC(=O)Nc2ccccc2)n(Cc2ccccc2)n1	-1%	19%	-35%	0.063µM*	?	-40%
CCn1c(CCCCc2n[nH]c(=S)n2CC)n[nH]c1=S	3%	2%	6%	5.6µM*	1%	-26%
COc1cc(OC)c(/C=N/NC(=O)c2ccncc2)cc1Br	-9%	4%	-9%	1%	19%	9%
CN(C)c1ccc(C(C(=O)NCc2ccccc2)N(Cc2ccco2)C(=O)c2snc(C(N)=O)c2N)cc1 (stereo unspecified)	?	5%	29%	4%	5%	8%
N/C(=N\c1nc2ccccc2o1)NC(=O)c1ccccc1F	3%	-5%	-8%	2.5µM*	?	7.9µM*
Cn1c(-c2cc(Br)ccc2O)n[nH]c1=S	-4%	-5%	12%	?	-7%	?
CC1=CC2=C(OC1N(C)C)c1cccc3cccc(c13)C2=O (stereo unspecified)	1%	-1%	-14%	8.9µM*	?	?
C/C(CCC(=O)OC[C@@H]1O[C@H](C#Cc2ccccc2)C=C[C@@H]1Oc1ccc(C)cc1)=N/O[C@@H](C)c1cn([C@H](CO)Cc2ccccc2)nn1	.	.	.	-5%[10 µM]	.	-3%[10 µM]
CCc1nc2c(cnn2-c2ccc(Cl)cc2)c(=O)n1-c1ccc2c(c1)OCCO2	7%	3%	-2%	-3%	0%	7%
CCOC(=O)C(C(=O)c1ccccc1)[C@H](CCc1ccccc1)NC(=O)OC (stereo partly specified)	.	.	.	13%	.	-4%
O=[N+]([O-])c1ccc(S(=O)(=O)N2CCC3(CC2)OCCN3S(=O)(=O)c2cccs2)cc1	9%	-5%	-33%	.	10%	.
O=C(NCc1ccccc1)c1cc2ccc(O)cc2oc1=O	-20%	-2%	0%	2.2µM*	?	7.1µM*
Cc1cc(C)cc(NC(=O)CSc2nnc(-c3ccccc3)n2N)c1	0.63µM*	-2%	1%	-10%	?	2%
COc1ccc(/C=N/NC(=O)c2ccccc2O)cc1CSc1ccccn1	-4%	3%	17%	16µM*	?	?
O=C(NC(Nc1ncc(S(=O)(=O)c2ccc([N+](=O)[O-])cc2)s1)(C(F)(F)F)C(F)(F)F)c1ccc(Cl)cc1	11%	-13%	-55%	?	?	11µM*
C/C=C\C=C\C(=O)N1CC2(CC(c3cccc(NC(=O)CC)c3)=NO2)C[C@H]1C(N)=O (stereo partly specified)	?	9%	-2%	-9%	-7%	2%
COc1ccc(/C=C/C(=O)NC(=S)NCc2ccccc2)cc1OC	-4%	-6%	-32%	2.2µM*	?	?
SMILES	Mito fusion yeast	uPA generation	Integrin act MD	RORg inh	Chronic BCR inh	Gal4-VP16 FLuc
C=CCC1(CC=C)CCCN1C(=O)c1cc(COc2ccccc2SC)on1	0%	-9%	-30%	6%	5%	-20%
Cc1sc2ncnc(NCc3cccs3)c2c1C	-12%	-4%	-35%	-13%	?	10µM*
Cc1ccc(C)c(N2CN(Cc3ccco3)CNC2=S)c1	-4%	-2%	14%	6.3µM*	4%	10µM*
Fc1ccccc1/C=C/c1ccc2ccccc2n1	2%	11µM*	-41%	-36%[10 µM]	?	?
O=c1c2ccccc2cnn1Cc1n[nH]c(=S)n1-c1ccccc1	-1%	5%	3%	?	1%	-1%
CCOC(=O)c1sc(Nc2nc(OC)cc(OC)n2)nc1C	4%	-5%	-22%	8%	?	-1%
C=CCN=C1NN=C(c2cc(C)n(CCOC)c2C)CS1	-3%	2%	0%	1µM*	?	-83%
COc1cccc(NC(=O)C2CCN(S(=O)(=O)c3ccc(N4CCCC4=O)cc3)CC2)c1	.	.	-6%	.	.	.
CC(=O)N/N=C/c1ccccc1OCCOc1cccc(C)c1	-3%	13µM*	-49%	5%	?	14%
O=C(Cc1ccccc1Cl)Nc1nc2ccccc2[nH]1	0%	-3%	3%	7.1µM*	?	?
O=C(O)c1ccccn1	-3%	12%	.	-2%[10 µM]	-14%	-2%
CC(C)C(=O)NC(=S)Nc1ccccc1C(F)(F)F	-17%	0%	3%	5µM*	9%	?
CC(C)(C)C(=O)Nc1nnc(-c2ccncc2)o1	-5%	3%	23%	11µM*	9%	18µM*
CCOc1c(Br)cc(C(N)=O)cc1OCc1ccccc1	11µM*	2%	-11%	-17%	1%	2%
COc1cc(NC(=S)NCCCN(C)C)c(OC)cc1NC(=O)c1ccco1	-1%	-11%	2%	-3%	4%	-3%
O=S(=O)(c1ccc2c(c1)OCCO2)C1CCC(O)CC1 (stereo unspecified)	-6%	.	.	.	-1%	.
O=C(NC(=S)N1CCN(C/C=C/c2ccccc2)CC1)c1cccnc1	6%	-2%	?	0.4µM*	?	0.89µM*
Cc1ccc(-c2ccc(/C=N/NC(N)=S)o2)cc1	-2%	-1%	-8%	0.56µM*	22µM*	2.5µM*
O=C1CC(C(=O)Nc2ccccc2)S/C(=N\N=C\c2ccco2)N1 (stereo unspecified)	-1%	5%	4%	-20%	?	-15%
CCOC(=O)c1ccc(C(=O)OCC)c(NC(=S)Nc2ccc([N+](=O)[O-])cc2OC)c1	?	-4%	-12%	2.2µM*	-1%	2.8µM*
COc1ccc(-n2c(SCc3ccc([N+](=O)[O-])cc3)nnc2-c2ccc(C)cc2)cc1	23%	7%	18%	-3%	-5%	4.5µM*
COc1ccc(-c2n[nH]c(=S)n2-c2ccc(C)cc2C)cc1	-11%	6%	-15%	2.8µM*	-1%	5µM*
